From PubChem
These entries were drawn from the full list.
aSyn UTR act – Activators via SNCA 5'UTR binding, MLPCN; alpha-synuclein 5'UTR reporter, activators screen; activity score, % (tested at 7.5 µM), hits read low; actives 7.1% (n = 300,000); in the data active = activity score below about -60%
An asterisk follows results filed as active.

SMILES	aSyn UTR act
CC(=O)N1N=C(c2ccc(C)cc2)CC1c1ccc2c(c1)OCO2 (stereo unspecified)	-132.9*
Cc1cc(C)c2c3c(sc2n1)C(c1cccc(F)c1)C(C#N)=C(N)O3 (stereo unspecified)	-76.0*
O=[N+]([O-])c1ccc(-c2cn(-c3ccccc3)c(=S)[nH]2)cc1	-100.6*
Cc1ccc2[nH]c(C(=O)N/N=C/c3ccc([N+](=O)[O-])cc3)c(C)c2c1	-62.9*
O=[N+]([O-])c1cccc(/C([O-])=C(/C(=S)Nc2ccccc2)[n+]2ccccc2)c1	-105.0*
COc1ccc(/C=N/Nc2nc3ccccc3s2)cc1O	59.7
COCc1nc(-c2ccc(-c3ccc(C)cc3)nc2OC)no1	-190.1*
COc1ccccc1/C=C/c1nc(C#N)c(N(C)C)o1	-196.1*
COc1ccccc1NC(=O)c1cc2ccccc2o1	-91.6*
Cc1cc(Cl)ccc1OCCCC(=O)N1CCOCC1	-94.8*
Cc1ccc(OCCCN2CCOCC2)c([N+](=O)[O-])c1	-82.0*
O=C(Nc1ccc2ccccc2c1)c1cccc(F)c1	-117.2*
Cc1ccc2nc(NC(=O)COC(=O)c3ccco3)sc2c1	-96.9*
O=C(Nc1cccc(C(F)(F)F)c1)c1scc2c1OCCO2	-73.4*
Cc1ccc(Cl)c(NC(=O)CCl)c1Cl	-86.9*
C/C(=N\NC(=O)c1ccccc1F)c1ccc(C#N)cc1	-63.5*
COc1ccc(Nc2nc(C)c3ccccc3n2)cc1	-110.7*
COCCNC(=S)N/N=C(\C)c1cc2ccccc2o1	-117.4*
CCOC(=O)c1c(C)oc2c1c(CN1CCN(C(=O)OCC)CC1)c(O)c1ccccc12	-205.3*
O=C(/C=C/c1ccccc1)c1ccc2c(c1)OCO2	-206.3*
CC(C)(C)SCCNC(=O)CSc1ccccc1	-72.5*
O=C(Nc1ccc2c(c1)OCCO2)NC12CC3CC(CC(C3)C1)C2	-194.9*
CCCC(=O)Nc1nc(-c2ccccc2)ns1	-152.2*
COc1ccc(-c2cc3ccccc3s2)cc1[C@H]1[C@H]2C=CC[C@@H](C)[C@@H]2C(=O)N1Cc1ccccc1	-106.8*
CCc1ccc(-c2csc(NC(=O)COC(=O)CCc3nc4ccccc4s3)n2)cc1	-108.9*
SMILES	aSyn UTR act
CC(C)c1ccc(OCc2ccc(C(=O)N3CCCC3)o2)cc1	-144.1*
c1ccc(-c2noc(C3CCCCC3)n2)nc1	-81.8*
CCCCNC(=O)CCC(=O)Nc1ccc2nc(N3CCC(C)CC3)cc(C)c2c1	-68.6*
COc1ccc(-c2cc(C(=O)N3CCCC3)no2)cc1OC	-122.9*
Cc1nn2c(N)c(-c3ccccc3)cnc2c1-c1ccccc1	-131.2*
N#C/C(C(N)=O)=C1/CCc2ccccc2N1	-62.8*
CC(C)CNc1nc(N)c([N+](=O)[O-])c(NCC2CCCO2)n1 (stereo unspecified)	51.0
CC(C)Cn1c(/C=C/c2ccccc2)nc2ccccc21	-114.2*
O=C(Nc1ccc(-c2nc3cc(Cl)ccc3o2)cc1)C1CCCO1 (stereo unspecified)	-81.0*
CCCc1cc(N2CCOCC2)n2ncc(-c3ccccc3)c2n1	-66.5*
CCOC(=O)C(CC)(CC)C(=O)/C=C/c1cccc(Br)c1	-74.0*
Cc1cc(C)nc(NC(=O)c2c(F)c(F)c(F)c(C(=O)Nc3cc(C)cc(C)n3)c2F)c1	-69.7*
Cc1ccc(C)c(Nc2c([N+](=O)[O-])cc(C(=O)N3CC(=O)Nc4ccccc43)cc2[N+](=O)[O-])c1	77.6
CC(C)OC(=O)CSc1nc(N)c(C#N)cc1C#N	-117.8*
O=C(CCCc1ccccc1)Nc1ccccn1	-110.9*
Cc1ccc2[nH]c(-c3cccc(N)c3)cc2c1	-209.2*
Cc1cc2ccccn2c1C(C[N+](=O)[O-])c1ccc(N(C)C)cc1 (stereo unspecified)	-79.6*
COc1ccc(C(=O)/C=C/Sc2nc3ccccc3o2)cc1	-169.0*
Cc1nc2ccccc2c(=O)n1/N=C/c1cccs1	-78.6*
CCNC(=S)Nc1ccc2c(c1)oc1ccccc12	-164.6*
Cc1ccc(-c2nn(-c3ccccc3)cc2/C=N/NC(=O)CSc2nnc(C)n2-c2ccccc2)cc1	-124.5*
COc1ccc2c(c1)c(/C=N/Nc1ccc(C(=O)O)cc1)c(C)n2C	-75.0*
CC(C)c1ccc(NC(=O)c2ccc(NS(C)(=O)=O)cc2)cc1	-75.8*
CC(C)(C)C(=O)NC(=S)NNC(=O)c1sc2ccccc2c1Cl	88.6
O=C(Nc1cc(Cl)ccc1Cl)c1noc2c1CCCC2	-67.3*
SMILES	aSyn UTR act
CCN(CC)c1ccc2c(c1)OC(N)=C(C#N)C2c1cccnc1 (stereo unspecified)	75.3
COc1ccc(Cc2nn3c(-c4ccccc4Br)nnc3s2)cc1	37.1
COc1ccc(/C=C2\SC(=S)N(CCCC(=O)NNC(=O)c3ccccc3O)C2=O)cc1	74.8
Cc1c(OCC(=O)Nc2cccnc2)ccc2c3c(c(=O)oc12)CCC3	57.7
Cc1ccc(/C=N/Nc2nncc(-c3ccccc3)n2)o1	-99.1*
Fc1ccccc1N=C1NN=C(c2ccccc2)CS1	-199.2*
CCN(CCn1cccn1)Cc1cn[nH]c1-c1ccc(-c2ccccc2)cc1	-66.9*
O=C(Nc1ccc(Cl)cc1)Nc1ccccc1CC[N+](=O)[O-]	-96.8*
O=C(NCc1cccnc1)/C(=C/c1ccc(-c2cccc(Cl)c2)o1)S(=O)(=O)c1ccccc1	-193.2*
CC(C)c1ccc(/C=C2\SC(=O)N(CC(=O)NC3CCS(=O)(=O)C3)C2=O)cc1 (stereo unspecified)	-89.8*
CCc1ccc(NCc2nc3ccccc3c(=O)[nH]2)cc1	-137.8*
COC(=O)c1cn[nH]c1NC(=S)Nc1ccc(C)cc1Cl	-126.7*
O=C(O)c1cccc(-n2cc(-c3cccc(C(F)(F)F)c3)cn2)c1	-127.6*
Cc1occc1C(=O)Nc1ccc2c(c1)CCC2	-187.8*
CCOC(=O)c1ccc2nc3c(cc2c1)CCS3	-148.5*
C=CCNC(=S)NC(=O)c1oc2ccccc2c1C	-154.7*
O=[N+]([O-])c1cccc(-c2cn(-c3ccccc3)c(=S)[nH]2)c1	-178.8*
N#Cc1ccc(-c2csc(NC3=NCCCCC3)n2)cc1	-72.6*
Cc1cccc2c1-c1sc(C(=O)Nc3cccc([N+](=O)[O-])c3C)cc1CO2	-72.9*
COc1ccc(C)cc1Nc1c2c(nc3ccccc13)CCC2	68.3
O=C(Nc1ccccc1Cl)c1ccc2nccnc2c1	-96.4*
CN1CCN(CCCOc2ccc(-c3ccccc3)cc2)CC1	-63.5*
Cc1cccc(OCC(=O)Nc2cc(C)c(C)cc2O)c1	-112.1*
O=C(COc1ccccc1)Nc1ccc(Cl)cn1	-114.4*
Cc1cc2c(cc1C)NC(CC(=O)NCc1ccccc1)C(=O)N2 (stereo unspecified)	-77.3*
SMILES	aSyn UTR act
Clc1ccc(Cn2nc(-c3ccccc3)nc2-c2ccccc2)cc1	-114.2*
COc1ccccc1NS(=O)(=O)c1cccc(-n2c(O)c(C=Nc3ccccc3C(=O)O)c3ccccc3c2=O)c1	-66.4*
O=C(c1ccccc1)c1cc([N+](=O)[O-])ccc1N1CCOCC1	101.3
COc1cccc(/C=C/C(=O)OCC(=O)N2c3ccccc3NC(=O)C2(C)C)c1	-69.8*
CCCCn1c(SCC(=O)N2c3ccccc3CCc3ccccc32)nc2c1c(=O)n(C)c(=O)n2C	73.7
CN1/C(=C/C(=O)C2CCC2)Sc2ccccc21	-88.8*
CC(=O)c1cccc(NC(=S)NC(=O)c2ccc(C)cc2Cl)c1	-70.0*
O=C(/C=C/c1cccc(F)c1)N1CCc2ccccc21	-111.3*
COc1ccc2c(c1)oc(=O)c1c3ccccc3[nH]c21	-277.2*
Cc1ccc(NC(=O)/C=C/c2ccc(Cl)cc2)nc1	-157.7*
CCCC(=O)N1CCN(c2ccc(NC(=O)c3ccc([N+](=O)[O-])o3)cc2Cl)CC1	-118.0*
O=c1c(-c2ccc3c(c2)OCCO3)coc2cc(OC3OC(CO)C(O)C(O)C3O)ccc12 (stereo unspecified)	-86.3*
O=C(NC12CC3CC(CC(C3)C1)C2)c1ccc(-c2cccc(Cl)c2)o1	-133.4*
